The nature of the assay: small-molecule microarray binders of probe aNog, primary screen, biochemical, biotinylated probe, 635/667 nm fluorescence (AID 1115).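 Note: probe is biotinylated aNog protein used at 0.15 µg/mL for 1 h at 4 C; z-score combines 667 nm fluorescence of each spot with its signal to noise.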 The note with it: higher = more signal.
`C=C1C(=O)C=C2CN(C(=O)c3ccccc3)[C@@](Cc3ccc(OC)cc3)(C(=O)OC)[C@@H]12` displayed a composite z-score of 2.04.

In turn, `COC(=O)[C@@]1(Cc2ccc(F)cc2)[C@H]2c3cc(C(=O)N(C)C)n(C)c3C[C@H]2CN1C(=O)c1ccccc1` came in with a composite z-score of 1.01.

The molecule `COCCCNC(=O)[C@@]1(CCS(=O)(=O)c2ccccc2)COC(c2ccc(OCCCO)cc2)=N1` displayed a composite z-score of 2.04.

`CO[C@H]1O[C@H](CO)[C@@H](OC(=O)Nc2ccc3c(c2)OCO3)[C@H](OC(=O)Nc2ccccc2-c2ccccc2)[C@H]1OC(=O)Nc1ccccc1-c1ccccc1` returned a composite z-score of 0.747.

In the case of `NC(=O)N1C(=O)C2C(C1=O)C1C=C(CCCO)C2C(C2CC2)N1Cc1sc2ccccc2c1Cl` (stereo unspecified), the composite z-score was 0.654.

Consider `C=CC[C@@]1(C(=O)OC)N=C(c2ccc(OCCCO)cc2)O[C@@H]1c1ccccc1N=[N+]=[N-]`, for which the composite z-score is 0.604.

Turning to `C=CCC(OC(C)=O)[C@@H]1[C@@H](N(Cc2ccc(-c3ccccc3)cc2)C(=O)c2cccc3ccccc23)c2cc(OCCCO)ccc2N1C(=O)Cc1ccc(OC)cc1` (stereo partly specified), the composite z-score was -0.202.

Regarding `CCOc1cc(C(O)C2C=CC3C(=O)N(c4ccccc4)C(=O)C3N2Nc2ccccc2F)ccc1O` (stereo unspecified), the composite z-score was 1.71.

For the molecule `C=CCC(OC(C)=O)[C@@H]1[C@@H](N(Cc2cc3ccccc3o2)C(=O)c2cccc3ccccc23)c2cc(OCCCO)ccc2N1C(=O)c1ccc2ccccc2n1` (stereo partly specified), the composite z-score was -0.0381.

Regarding `COc1ccc(C(O)C2C=CC3C(=O)N(C)C(=O)C3N2N(c2ccccc2)c2ccccc2)cc1` (stereo unspecified), the composite z-score was 0.83.

The molecule `O=C1O[C@@H](c2ccccc2)[C@@H](c2ccccc2)N2[C@@H](c3ccc(OCCO)cc3)[C@]3(C(=O)Nc4ccc(C#CC5(O)CCCCCC5)cc43)[C@@H](C(=O)Nc3nc4ccccc4s3)[C@H]12` yielded a composite z-score of 0.516.

Regarding `COCCOC(=O)N1C(=O)[C@@]2(c3cc(C#CCCO)ccc31)[C@H](C(N)=O)[C@H]1C(=O)O[C@H](c3ccccc3)[C@H](c3ccccc3)N1[C@@H]2c1ccccc1OCCO`, the composite z-score amounted to 0.135.

In turn, `CC1CC/C=C\[C@H]2OC34C=CCN(C(C)(C)C)C(=O)[C@H]3N(CCCO)C(=O)[C@@H]4C2C(=O)O1` (stereo partly specified) yielded a composite z-score of 0.0215.

Regarding `COc1ccc([Si](C)(C)[C@H]2[C@H](CC(=O)N3Cc4ccccc4C[C@H]3CO)O[C@@]3(C(=O)N(C)c4ccccc43)[C@@H]2C)cc1`, the composite z-score was -0.299.

For `Cc1ccc(S[C@]2(C(=O)NCCCN(C)C)CC(=O)N(C3Cc4ccccc4C3)[C@@H]2c2ccc(CO)cc2I)cc1`, the composite z-score was -0.291.

As to `O=C1O[C@H](c2ccccc2)[C@H](c2ccccc2)N2[C@H]1[C@@H](C(=O)N1CCN(c3ncccn3)CC1)[C@]1(C(=O)Nc3ccc(C#CCCO)cc31)[C@H]2c1ccc(O)cc1`, the composite z-score is -0.0927.

As for `[N-]=[N+]=Nc1ccccc1C[C@]1(C(=O)N2CCOCC2)N=C(c2ccc(OCCCO)cc2)O[C@H]1c1ccccc1N=[N+]=[N-]`, the composite z-score is -0.626.

`COc1ccc(C(=O)Nc2ccc(CN3C(=O)[C@@]4(O[C@@H](CCn5cc(CCO)nn5)[C@H]([Si](C)(C)c5ccc(OC)cc5)[C@H]4C)c4ccccc43)cc2)cc1`: the composite z-score was 0.0117.

Take `NC(=O)NCC#Cc1ccc2c(c1)[C@]1(C(=O)N2)[C@H](c2ccc(OCCO)cc2)N2[C@H](c3ccccc3)[C@H](c3ccccc3)OC(=O)[C@H]2[C@@H]1C(=O)NC[C@H](O)c1ccccc1`: the composite z-score is -0.559.

On to `O=C1[C@H]2C=C(I)[C@H](C[C@@H]2c2ccccc2)[C@@]12CO2`, for which the composite z-score is -0.172.

As to `CC(C)NC(=O)[C@@H]1c2ccccc2C(=O)N(Cc2ccc(OC(F)(F)F)cc2)[C@H]1c1ccc(CO)cc1`, the composite z-score is -0.486.

On to `COc1ccc([Si](C)(C)[C@H]2[C@H](CC(=O)N3Cc4ccccc4C[C@H]3CO)O[C@@]3(C(=O)N(c4ccccc4)c4ccccc43)[C@@H]2C)cc1`, for which the composite z-score is -0.542.

Molecule `CC(C)(C)N1CC=CC23O[C@@H]4/C=C\CCCOC(=O)C4[C@H]2C(=O)N(CCCO)[C@@H]3C1=O` (stereo partly specified) gave a composite z-score of 0.185.

As to `O=C1C2C=CC(C(O)c3ccc([N+](=O)[O-])cc3)N(Nc3ccccc3F)C2C(=O)N1c1ccccc1` (stereo unspecified), the composite z-score turned out to be 1.01.

Turning to `COc1ccccc1CN1C(=O)c2ccccc2[C@](Cc2ccccc2I)(C(=O)NCC(C)C)[C@@H]1c1ccc(CO)cc1`, the composite z-score was 0.215.

On to `C=C(CCCC)/C(=C/C[C@H](OC(=O)c1ccncc1)c1ccc(OCCO)cc1)c1cnc2ccccc2c1`, for which the composite z-score was -0.125.

Take `CCCC[C@H]1C[C@@H]1[C@@H]1N(C(C)=O)[C@H](c2cccc(OC)c2)CC12CC2`: the composite z-score was -0.643.

Molecule `O=C1O[C@H](Cc2ccccc2)[C@@H]2[C@H]3C=CCCC=C3CN2[C@H]1Cc1ccc(O)cc1` showed a composite z-score of 0.0222.

For the molecule `COCCOC(=O)N1C(=O)[C@@]2(c3cc(C#CCC(C(=O)OC)C(=O)OC)ccc31)[C@H](C(=O)Nc1nc3ccccc3s1)[C@H]1C(=O)O[C@H](c3ccccc3)[C@H](c3ccccc3)N1[C@@H]2c1ccc(OCCO)cc1`, the composite z-score was -0.0242.

In the case of `CCCCCCc1nc(Cc2cc(OC)c(OC)c(OC)c2)cc2c1[Si](C(C)C)(C(C)C)O[C@H]2c1ccccc1`, the composite z-score is 0.0646.

Take `COC(=O)c1cccc([C@H]2OC(=CC(=O)OC(C)C)C[C@@H](c3cccc(C(=O)OC)c3)O2)c1`: the composite z-score was -0.109.

`C=CC[C@]1(C(=O)NCC(O)CO)COC(c2ccc(OCCCO)cc2)=N1` (stereo partly specified): the composite z-score is -0.21.

Consider `COC(=O)[C@@]1(Cc2ccccc2)[C@H]2c3cc(C(=O)N(C)C)n(Cc4ccc(C(F)(F)F)nc4)c3C[C@H]2CN1C(=O)c1ccccc1`, for which the composite z-score was 2.05.

Consider `CCCNC(=O)[C@@]1(c2ccc([N+](=O)[O-])cc2)CC(=O)N(C(C)C)[C@@H]1c1ccc(CO)cc1`, for which the composite z-score was -0.326.

For `C[C@@H]1NC(=O)C([C@@H](C)OCc2ccccc2)NC(=O)[C@@]23C(=O)N[C@@H](Cc4ccccc4)C2[C@H](C)[C@@]2(C)O[C@H]2C3/C=C/C/C=C\CNC1=O` (stereo partly specified), the composite z-score is -0.423.

Turning to `CCOC(=O)C1=C[C@@H](C(C)(C)C)N(S(=O)(=O)c2ccc(C)cc2)[C@H]1c1ccc(C#N)cc1`, the composite z-score is 0.618.

The values are drawn from PubChem BioAssay.
